# Hit rate of the full screen: of about 38,000 compounds, about 1,200 (3.2%) showed an effect of 50% or more. The median lay at about -58%. The sample as a whole holds a higher share of strong results than the screen did.
# Test system: Plasmodium falciparum
# Assay: Calibr Malaria Delayed Death Assay SOP
# Format: functional, organism-based
# Set-up: scale not given: in the data most compounds retested in dose-response had high values
# Conditions: concentration 4.99e-06 (unit not given; other assays of the set use mol/L)
row,Compound,Percent Effect [%]
1,Cc1nnsc1C(=O)NCc1cccnc1N(C)Cc1ccccc1,-61.52
2,CC(O)(CN1CCC(O)CC1)c1cccc(C(F)(F)F)c1 (stereo unspecified),56.04
3,CCOc1ccc(C(=O)N2CCCCC2Cn2nc(C)cc2C)cn1 (stereo unspecified),-93.63
4,Cc1ccc(CN(CCCO)Cc2nc3ccccc3[nH]2)s1,-85.6
5,COCc1nnc(NC(=O)CN2C(=O)c3ccccc3NC2C(C)C)s1 (stereo unspecified),-66.52
6,Cc1cc(C(=O)N2CCn3cc(CN4CCCC4)nc3C2)no1,-104.3
7,CCOc1ccccc1-c1noc(CN2CCCC(O)C2)n1 (stereo unspecified),-111.8
8,CCOCC1CN(CC2CC2)Cc2nn(C)cc21.O=C(O)C(F)(F)F (stereo unspecified),-95.19
9,CCOc1nn(CC)cc1-c1nnc(SCc2cccnc2)n1C,-73.46
10,O=C(O)C(F)(F)F.O=C(c1ccccn1)N1C[C@H]2CCC[C@@]2(COCC2CCOCC2)C1,-43.42
11,CCn1cc(CN2CCCN(C3Cc4ccccc4C3)CC2)c(C)n1,-9.026
12,CN(C)CCn1c2c(ccc1=O)CCN(C(=O)c1ccoc1)CC2.O=C(O)C(F)(F)F,-90.05
13,COc1c(CNC2CCc3ccccc32)c(C)nn1C (stereo unspecified),30.71
14,CN(CC1(O)CCCN(Cc2cccc(F)c2F)C1=O)C1CCCCC1 (stereo unspecified),63.45
15,Cc1cccc(C(C)NCC2CCS(=O)(=O)CC2)c1 (stereo unspecified),7.654
16,CNc1cncc(C2CCCN2Cc2cccc(C)n2)n1 (stereo unspecified),-46.34
17,O=C(CN1CCCC1Cn1cncn1)NCC1(c2ccccc2)CC1 (stereo unspecified),-28.68
18,Cc1ccc(C(CNCc2ncc[nH]2)N2CCOCC2)s1 (stereo unspecified),32.72
19,COc1cc(CNC(C)Cn2cccn2)cc2c1OCO2.Cl (stereo unspecified),-35.84
20,Cc1c(C)n(CC(O)CN2CCC(O)CC2)c2c(Cl)cccc12 (stereo unspecified),43.5
21,Cc1ccccc1CN(CCN(C)C)Cc1ccc(S(C)(=O)=O)cc1,79.52
22,O=C(NCCOc1ccc(Cl)cn1)NCCc1ccccn1,-11.42
23,C=C(C)COc1cccc(CNCCc2c[nH]cn2)c1,26.04
24,Cc1csc(C(=O)NCCn2nc(-n3cncn3)ccc2=O)c1,-119.2
25,NC(=O)c1ccc(CN2C(=O)C3(CCNCC3)Nc3ccccc32)cc1,-6.416
26,CCc1noc(CN2CCCC(Cn3nc(C)nc3C)C2)n1 (stereo unspecified),-109.5

row,Compound,Percent Effect [%]
1,CCc1cc(N2C[C@H](C3CC3)[C@@H](N)C2)nc(N2CCCC2)n1,69.94
2,c1cc(-c2cnccn2)cc(-c2ccn(CCN3CCCC3)n2)c1,67.88
3,COc1ncc(C2(O)CCN(Cc3cc(F)cc(F)c3)CC2)c(OC)n1,-99.52
4,Fc1ccc(C2(NCc3ccccc3)CCOCC2)cc1,62.64
5,O=S(=O)(Cc1c(F)cccc1Cl)NCCCN1CCCCCC1,47.99
6,C[C@@H]1CN(Cc2cc(C3CCCCC3)no2)CC[C@]1(C)O,-5.788
7,CC(O)CN1CCC(CN(C)CCC(=O)NC2CCCC2)CC1 (stereo unspecified),-87.19
8,O=C(Nc1ccccn1)C1CCN(Cc2cccc3c2OCCO3)CC1,-6.102
9,CCOC1CCN(C(=O)c2ccc(-n3ncc(C#N)c3N)cc2)CC1,-36.9
10,CCCC(=O)N1CCC(N2CC[C@@](O)(CCOC)[C@H](C)C2)CC1,-32.76
11,CCCN(CCC)c1nc(N)nc(-c2cc(Cl)ccc2OC)n1,-49.81
12,CC(C)(N)CNS(=O)(=O)Cc1cccc2cccnc12.Cl,-113.8
13,O=C(CCc1ccccc1)NCC1CCN(Cc2cccs2)CC1,-10.35
14,O=C(Cn1ccc2c(Cl)cccc21)N1CCCC1,-3.751
15,Cc1cc(NC(=O)C(C#N)Cc2cnn(C)c2C)no1 (stereo unspecified),-0.6706
16,Cn1cc(CN2C[C@@H]3COC[C@]3(COCC3CC3)C2)cn1.O=C(O)C(F)(F)F,-16.85
17,O=C(c1cccc(CNS(=O)(=O)c2ccccc2F)c1)N1CCCC1,-96.06
18,c1cnn(CC2CCN(c3nc(C4CC4)nc4c3CCNCC4)CC2)c1,90.7
19,OCCOc1ccccc1CN1CCCC(O)(CO)C1 (stereo unspecified),-48.41
20,O=C(c1ccc(-n2cnnc2)cc1)N1CCC(Nc2cccnn2)CC1,-15.7
21,CN1CCC(NCC(O)c2cccc(OCc3ccccc3)c2)CC1 (stereo unspecified),90.23
22,O=C(O)C(F)(F)F.O=S(=O)(C1CC1)N1CCc2ncnc(N3CCCC3)c2CC1,-107.1
23,Cc1nc(C2CCNCC2)cc(N(C)Cc2cc3cc(F)ccc3[nH]2)n1,75.18
24,N#Cc1ccc(F)c(CNC(=O)NC(CO)c2ccccc2)c1 (stereo unspecified),-103.2
25,O=C(CCC(=O)NCc1cccc(Br)c1)NCCN1CCCC1,-111.7
26,O=C(NC1CC1)N1CCn2c(Cn3cccn3)cnc2C1.O=C(O)C(F)(F)F,-67.84

row,Compound,Percent Effect [%]
1,O=C(Nc1cn[nH]c1)N1CCN(CCSc2ccccc2)CC1,-6.157
2,Cc1cc2nc(SCC(=O)N3CCOCC3)n(CC(C)C)c(=O)c2[nH]1,-82.87
3,COc1cc2c(cc1CNC(=O)C(C)n1ccnc1C(C)C)OCCO2 (stereo unspecified),8.922
4,Cc1cnn(C2CN(CCOc3ccccc3C#N)C2)c1,-94.34
5,O=C(NCc1ccco1)[C@H]1CC[C@@H]2[C@@H](CCN2c2ncccn2)O1.O=C(O)C(F)(F)F,-5.9
6,Cc1ccc(O)c(CNCC(C)c2nc3ccccc3o2)n1 (stereo unspecified),62.12
7,NC(=O)Cn1ccnc1C1CCCN(Cc2ccccc2OC(F)F)C1 (stereo unspecified),-1.798
8,CN(C)S(=O)(=O)N1CCCC(c2cccc(Cc3ccccc3F)n2)C1 (stereo unspecified),-73.25
9,Cc1cc(CN2CCOC(CNc3cccnn3)C2)no1 (stereo unspecified),-113
10,N#CCCN(C(=O)CN1CCCC1C1CCCCC1)c1ccccc1 (stereo unspecified),50.3
11,CCc1nnnn1Cc1csc(N(C)C(C)=O)n1,-54.02
12,CC(C)c1nn(C)c(N2CCOCC2)c1CNCc1cscn1,-74.61
13,O=C(NCCc1ccncc1)[C@H]1C[C@@H]2CCN(c3nncs3)C[C@H]2O1,-93.92
14,Cc1nc2c(c(NC3CCN(Cc4cccnc4)CC3)n1)CCNCC2,-53.07
15,Cc1cnn(CCNCC(=O)NCCOc2ccc(Cl)cc2)c1,-0.9504
16,COCCN1C[C@H]2CCC[C@@H](CNc3ncccn3)[C@H]2C1.O=C(O)C(F)(F)F.O=C(O)C(F)(F)F,19.85
17,COCC(=O)N(Cc1cccc(C)c1)Cc1ccccc1OC,-1.416
18,Cc1nc(NCc2ccc(C)o2)cc(C2CCNCC2)n1,-133.8
19,CCOC(C)C(=O)N1CCN(S(C)(=O)=O)CC1 (stereo unspecified),-95.85
20,Cc1cc(C)n(C2CN(CC(O)COc3ccc(F)cc3)C2)n1 (stereo unspecified),-22.32
21,O=C(c1cccnc1)N1CCC2(CC1)CCN(Cc1ccccn1)C2=O,-24.21
22,CS(=O)(=O)N1C[C@@H]2CC[C@H](C1)N(C/C=C/c1ccc(F)cc1)C2,-47.28
23,Cc1n[nH]cc1CNC1CCN(c2cccc(C(F)(F)F)c2)CC1,62.67
24,O=C(C1CCOC1)N1C[C@H]2CN(Cc3ccncc3)C(=O)[C@H]2C1.O=C(O)C(F)(F)F (stereo partly specified),-110.3
25,Cc1cc2ccccc2n1CCC(=O)N1CCCC(O)(CN(C)C)CC1 (stereo unspecified),54.68
26,CN(CCCc1ccccc1)C(=O)c1ccccc1NCC(=O)O,-16.6

row,Compound,Percent Effect [%]
1,CCn1cnnc1CNC(=O)N1CCN(CC(C)C)CC1,-55.6
2,CCc1ncc2c(n1)CN(Cc1nc(-c3cccs3)no1)CC2,-24.12
3,N#Cc1cc(C#N)c(SCC(=O)Nc2ccc(F)cc2)nc1N,66.77
4,CN(C)Cc1nc(-n2cnc(C(=O)NC3CCCC3)c2)n2ccccc12,8.682
5,Cc1ccoc1C(=O)N1C[C@@H](OCC2CCOCC2)[C@H]2OCCC[C@H]21,0.5559
6,COCCNC(=O)NCCc1cccc(OC)c1O,-51.73
7,Cc1ccccc1C1(CN)CCOCC1,37.02
8,Fc1ccc(CNCCn2cccn2)c(Cl)c1,-121.7
9,c1c(CN2CCOCC2)nc2n1CCN(C1CCOCC1)C2,-53.44
10,CCn1cc(-c2cc(C(F)F)n3nc(CC(=O)O)nc3n2)cn1,-21.51
11,CN(C)S(=O)(=O)N1CCCC(c2cccc(Cc3ccc(Cl)cc3)n2)C1 (stereo unspecified),-15.18
12,O=C1CCCN1c1cccc(CNCc2cc(F)ccc2F)c1,-68.04
13,COc1ccc2c(c1)OCC(CNC(=O)c1ccc3[nH]nnc3c1)C2 (stereo unspecified),-64.67
14,O=C(N1CCCC1)N1CCN(Cc2cccnc2)c2ncccc2C1.O=C(O)C(F)(F)F.O=C(O)C(F)(F)F,-47.54
15,Cc1cc(N2CCC(c3ncc[nH]3)CC2)cc(C)n1,-30.44
16,COCc1cc(CNCc2c(C)n(CC(C)C)c3ccccc23)n[nH]1,-32.81
17,CS(=O)(=O)NC(=O)c1ccn(-c2ccc(Cl)c(Cl)c2)n1,-100.9
18,O=C(NC1CCCCC1)c1cc(Br)cnc1N1CCCCC1,-52.51
19,Cc1ccc(N2CCc3sc(C(=O)NCCN4CCCC4)cc32)nn1,-55.34
20,CCOc1cccc(CNc2ccccc2C(=O)OC)c1O,-51.83
21,Cc1n[nH]cc1CNC1(c2ccc(F)cc2)CCCC1,82.35
22,CN1CCOC(CNCc2cccc(OC(F)(F)F)c2)C1 (stereo unspecified),1.205
23,CC(NCC1(N(C)C)CCOCC1)c1ccc(SC(F)F)cc1 (stereo unspecified),51.19

# Reference: ChEMBL document CHEMBL3988442, “University of Dundee, Small-Polar-MMV Screening Library” (2021)
